“And” between values parts separate entries of the source, which are not always exact repeats. Identical values can stand only once. The source made the active and inactive calls. The calls were made as follows: active = hit-call score of the fitted dose curve at least 0.9, where 1 is the maximum; inactive = score below 0.9.
Assay: BSK_3C_Proliferation: Cell Proliferation Assessment in the BioMAP Diversity Plus: 3C Assay (AID 2283006);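 as to AC50: potency may reflect either rise or fall in cell number versus DMSO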
Conditions: primary human endothelial cells (HUVEC)
Procedure: BSK_3C is a cell-based, multiplexed-readout assay that uses umbilical vein endothelium, a human vascular primary cell, with measurements taken at 24 hours after chemical dosing in a 96-well plate.BSK_3C_Proliferation is an assay component measured in the BSK_3C assay. It measures 0.1% sulforhodamine related to cell proliferation using Sulforhodamine staining technology.Data from the assay component BSK_3C_Proliferation was analyzed into 1 assay endpoint. This assay endpoint, BSK_3C_Proliferation, was analyzed with bidirectional fitting relative to DMSO as the negative control and baseline of activity. Using a type of viability reporter, measures of total protein for gain or loss-of-signal activity can be used to understand the viability at the cellular-level. Furthermore, this assay endpoint can be referred to as a secondary readout, because this assay has produced multiple assay endpoints where this one serves a viability function. To generalize the intended target to other relatable targets, this assay endpoint is annotated to the cell cycle intended target family, where the subfamily is proliferation.
The levels of cell surface (or secreted, indicated by the prefix "s") biomarker endpoints were measured by ELISA. Overt cytotoxicity to cells in confluent adherent cultures (all systems other than the BT system) was assessed by measuring total protein levels using sulforhodamine B (SRB) staining in parallel cultures at the time of biomarker measurements, indicated as SRB endpoints. For proliferation assays for adherent cell types, individual cell types are cultured at sub-confluence and relative cell numbers quantified by SRB staining at time points optimized for each system (48 h: 3C and CASM3C systems; 72 h: BT and HDF3CGF systems; 96 h: SAg system). SRB was performed by staining cells with 0.1% SRB after fixation with 10% TCA and reading wells at 560 nm.Viability and proliferation of PBMC (T cells) was quantified by Alamar Blue reduction for the SAg and BT systems. For PBMC viability (referred to as PBMC Cytotoxicity within the assay endpoint names), cells were plated (75,000/well in a 96-well plate) and then chemical samples added for 1 h before addition of activators, SEB and TSST-1 (20 ng/mL final concentration each). Cells were incubated for 90 h. Then, Alamar Blue (20 uL/well) (Invitrogen, Cat DAL1100) was added for 6 h, and the plates were read with a fluorescence microplate reader at 546/580 nm (excitation/emission). For PBMC proliferation, cells were plated and activated as above but incubated for only 16 h prior to addition of Alamar Blue. Plates were read after 6 h.

Structure (SMILES)	outcome	AC50
Brc1ccc(Oc2ccccc2)cc1	inactive	–
N#CC(Br)Br	inactive	–
Nc1ccc(Cc2ccc(N)cc2)cc1	inactive	–
CCCCCCCCCCCCCN1CC(C)OC(C)C1 (stereo not given)	–	14.5 µM (active)
CN(C)[C@@H]1C(=O)C(C(N)=O)=C(O)[C@@]2(O)C(=O)C3=C(O)c4c(O)cccc4[C@@](C)(O)[C@H]3C[C@@H]12	inactive	–
CCN(CC)CCO	inactive	–
O=Cc1ccco1	inactive	–
[As]#[In]	inactive	–
Oc1ccc2ccc3cccc4ccc1c2c34	–	24.6 µM (active)
Cc1cccc(N)c1N	inactive	–
CC(C)(C)OOC(C)(C)CCC(C)(C)OOC(C)(C)C	inactive	–
CC(O)CCO (stereo not given)	inactive	–
O=[N+]([O-])c1ccc(Oc2ccc(Cl)cc2Cl)cc1	–	32.4 µM (active)
CC(C)(C)OOC(=O)c1ccccc1	inactive	–
C[C@]12C=CC3=C4CCC(=O)C=C4CC[C@H]3[C@@H]1CC[C@@H]2O	–	6.61 µM (active)
c1ccc2c(c1)oc1ccccc12	inactive	–
Nc1ccc([N+](=O)[O-])cc1	inactive	–
CC(C)(C)C(O)(CCc1ccc(Cl)cc1)Cn1cncn1 (stereo not given)	inactive	–
Cn1cc(-c2ccccc2)c(=O)c(-c2cccc(C(F)(F)F)c2)c1	inactive	–
C=CCc1ccc2c(c1)OCO2	inactive	–

Structure (SMILES)	outcome	AC50
CCN(CC)N=O	inactive	–
COP(=S)(OC)SCN1C(=O)c2ccccc2C1=O	–	28.4 µM (active)
Clc1ccc(Cl)c(Cl)c1	inactive	–
CNC(=O)Oc1cccc2c1OC(C)(C)C2	inactive	–
CCCCC(CC)COC(=O)c1ccc(C(=O)OCC(CC)CCCC)c(C(=O)OCC(CC)CCCC)c1 (stereo not given)	inactive	–
O=C(O)C1C2CCC(O2)C1C(=O)O (stereo not given)	–	20.5 µM (active)
CC(C)(OOC(C)(C)c1ccccc1)c1ccccc1	–	31.1 µM (active)
Cc1ccc([N+](=O)[O-])cc1	inactive	–
CN(C)c1ccc(C(=O)c2ccc(N(C)C)cc2)cc1	–	1.68 µM (active)
CCNS(=O)(=O)C(F)(F)C(F)(F)C(F)(F)C(F)(F)C(F)(F)C(F)(F)C(F)(F)C(F)(F)F	–	19.3 µM (active) and 46 µM (active) and 43.2 µM (active)
Cc1ccc(N=C=O)cc1N=C=O	–	13.9 µM (active)
[Cl-].[Cl-].[Hg+2]	–	32.6 µM (active)
ClCCOCCCl	inactive	–
CCOc1cccc(C2(N3CCN(c4ccccc4)CC3)CCC(C)CC2)c1 (stereo not given)	inactive	–
O=C(Nc1ccccc1)c1ccccc1I	inactive	–
CCCCCCCCn1sccc1=O	–	0.796 µM (active)
ClC1=C(Cl)C2(Cl)C3C(Cl)C=CC3C1(Cl)C2(Cl)Cl (stereo not given)	–	7.84 µM (active)
CCCSC(=O)N(CCC)CCC	inactive	–
COC(=O)Nc1nc2ccccc2[nH]1	–	9.95 µM (active)
COc1cc(C=O)cc2c1[C@H](COC(N)=O)[C@]1(OC(C)=O)ON2C[C@H]2[C@@H]1N2C(C)=O	–	0.369 µM (active)

Reference: PubChem BioAssay (EPA / NIEHS)
